39 compounds from PubChem BioAssay (Tox21) can be followed below.

Values without a mark were called inactive. Results filed as inconclusive are left out. Calls of active or inactive are those of the source. Calls follow the shape of the dose curve; as a rule, active = well fitted curve in the direction sought with a large enough effect in the repeat runs; inconclusive = weak or mixed curves; inactive = no such curve, though single readings can be large; an effect the other way counts as inactive or inconclusive.
% is scaled to controls: 0 for no effect and ±100 for the full control effect.

One experiment in a line: qHTS assay for small molecule disruptors of the mitochondrial membrane potential (AID 720635). Also: potency is read from the fitted curve at half-maximal effect. The following applies: HepG2 mitochondrial membrane potential, Mito-MPS dye ratio; series mostly up to 83.2 µM; ratio activity, negative = MMP loss: at the top concentration. In a few lines:
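HepG2 cells (2,000/well) attached overnight at 37C, then took compound for 1 hr at 37C, 5% CO2. Mito-MPS dye was added for 30 min; fluorescence was read at 490/535 nm (monomers) and 540/590 nm (aggregates).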
(In general: In qHTS, concentration-response curves come from the screen itself.)
As to `CNC(=O)c1c(I)c(C(=O)NCC(=O)Nc2c(I)c(C(=O)O)c(I)c(C(=O)NCCO)c2I)c(I)c(N(C)C(C)=O)c1I`, the “ratio activity, negative = MMP loss” value is -17.4%.
As to `CCCCCc1ccc(C)cc1O`, the Potency is 10.6 µM (active).
Same read-out and setting: then `N#CC(c1ccc(Cl)cc1)c1c(Cl)cc(-n2ncc(=O)[nH]c2=O)cc1Cl` (centres undefined), with 8.41 µM (active); and `CN[C@H]1CCc2cc(OC)c(OC)c(OC)c2-c2ccc(OC)c(=O)cc21`, with 0.335 µM (active); and `COC(=O)C1=C(C#N)NC(C)=C(C(=O)OC(C)C)C1c1cccc([N+](=O)[O-])c1` (centres undefined), with 19.7 µM (active).
Same read-out and setting: under `C[C@]12C=CC(=O)N[C@@H]1CC[C@@H]1[C@@H]2CC[C@]2(C)[C@@H](C(=O)Nc3cc(C(F)(F)F)ccc3C(F)(F)F)CC[C@@H]12` stands 0.944 µM (active); under `CC(=O)Nc1ccc(OC(=O)c2ccccc2O)cc1`, 26.6 µM (active).
On the same count and under the same terms, under `NC(=O)Oc1ccc(Cc2ccccc2)cc1` stands 21.1 µM (active); under `C[C@]12CC[C@@H]3c4ccc(OC(=O)c5ccccc5)cc4CC[C@H]3[C@@H]1CC[C@@H]2O`, 2.98 µM (active).
As to `Clc1cc(Cl)c(OCC#CI)cc1Cl`, the Potency was 4.73 µM (active).
Still for that read-out and setting: then `CC1=C(C(=O)OCCN(Cc2ccccc2)c2ccccc2)C(c2cccc([N+](=O)[O-])c2)C(P2(=O)OCC(C)(C)CO2)=C(C)N1` (centres undefined), with 26.6 µM (active).
`CCC(C)(C)OC(=O)N[C@@H](Cc1c[nH]c2ccccc12)C(=O)N[C@@H](CCSC)C(=O)N[C@@H](CC(=O)O)C(=O)N[C@@H](Cc1ccccc1)C(N)=O`: the “ratio activity, negative = MMP loss” value was -0.844%.
`O=C(Nc1ccc(Br)cc1)c1cc(Br)c(Br)s1`: the Potency was 0.668 µM (active).
The same measure, in the same setting: then `CCCOc1ccc2nc(NC(=O)OC)sc2c1`, with 7.5 µM (active).
Regarding `C[N+]1(C)[C@@H]2CC(OC(=O)C(O)(c3cccs3)c3cccs3)C[C@H]1[C@@H]1O[C@@H]12` (some centres undefined), the “ratio activity, negative = MMP loss” value is 17.1%.
Take `CCCCCCCCCCCCCCCC(=O)OC[C@@H](O)[C@H]1OC[C@H](O)[C@H]1O`: the “ratio activity, negative = MMP loss” value is 17.1%.
Turning to `CCC(=O)OCC(=O)[C@@]1(OC(=O)CC)[C@@H](C)C[C@H]2[C@@H]3CCC4=CC(=O)C=C[C@]4(C)[C@@]3(Cl)[C@@H](O)C[C@@]21C`, the Potency is 21.1 µM (active).
`NC[C@@H]1O[C@H](O[C@H]2[C@@H](O)[C@H](O[C@@H]3[C@@H](O)[C@H](N)C[C@H](N)[C@H]3O[C@H]3O[C@H](CN)[C@@H](O)[C@H](O)[C@H]3N)O[C@@H]2CO)[C@H](N)[C@@H](O)[C@@H]1O`: the “ratio activity, negative = MMP loss” value was 2.04%.
For `O=C1/C(=C\c2cccs2)CCC/C1=C\c1cccs1`, the Potency is 21.1 µM (active).
The same measure, in the same setting: under `O=C(OCc1ccccc1)c1cccnc1` stands 23.7 µM (active).
In the case of `O=C(O)CO.[NH2-].[NH2-].[Pt+2]`, the “ratio activity, negative = MMP loss” value is -9.33%.
Take `C=C1CC[C@H](O)CC1=C/C=C1\CCC[C@]2(C)[C@@H]([C@H](C)CC[C@@H](O)C(C)(C)O)CC[C@@H]12`: the Potency was 11.9 µM (active).
For `CCOC(=O)[C@@H](N)CS`, the “ratio activity, negative = MMP loss” value was 21.3%.
As to `Cn1c(O)c(N=NC(N)=S)c2ccccc21`, the Potency was 4.95 µM (active).
For the compound `CC(/C=C/C=C(\C)C(=O)O[C@@H]1O[C@H](CO[C@@H]2O[C@H](CO)[C@@H](O)[C@H](O)[C@H]2O)[C@@H](O)[C@H](O)[C@H]1O)=C\C=C\C=C(C)\C=C\C=C(/C)C(=O)O[C@@H]1O[C@H](CO[C@@H]2O[C@H](CO)[C@@H](O)[C@H](O)[C@H]2O)[C@@H](O)[C@H](O)[C@H]1O`, the “ratio activity, negative = MMP loss” value was -13.5%.

A short description of a further experiment: qHTS assay to test for compound auto fluorescence at 590 nm (red) in HepG2 cells (AID 720674). The following applies: HepG2 autofluorescence, red 540/590 nm, 1 h; series mostly up to 46 µM; fluorescence, relative to Rose Bengal: at the top concentration. In a few lines:
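Intrinsic compound fluorescence in the red window (Ex/Em 540/590 nm) is measured in attached HepG2 cells exposed for 1 hr, DMSO vehicle as baseline, benchmarked to Rose Bengal sodium.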
Regarding `CNC(=O)c1c(I)c(C(=O)NCC(=O)Nc2c(I)c(C(=O)O)c(I)c(C(=O)NCCO)c2I)c(I)c(N(C)C(C)=O)c1I`, the “fluorescence, relative to Rose Bengal” value is 0.259%.
On the same count and under the same terms, under `CCCCCc1ccc(C)cc1O` stands -0.195%; under `N#CC(c1ccc(Cl)cc1)c1c(Cl)cc(-n2ncc(=O)[nH]c2=O)cc1Cl` (centres undefined), -0.468%; under `CN[C@H]1CCc2cc(OC)c(OC)c(OC)c2-c2ccc(OC)c(=O)cc21`, -0.608%.
Take `COC(=O)C1=C(C#N)NC(C)=C(C(=O)OC(C)C)C1c1cccc([N+](=O)[O-])c1` (centres undefined): the “fluorescence, relative to Rose Bengal” value is -0.369%.
Same read-out and setting: under `C[C@]12C=CC(=O)N[C@@H]1CC[C@@H]1[C@@H]2CC[C@]2(C)[C@@H](C(=O)Nc3cc(C(F)(F)F)ccc3C(F)(F)F)CC[C@@H]12` stands 0.0188%; under `CC(=O)Nc1ccc(OC(=O)c2ccccc2O)cc1`, 0.167%; under `NC(=O)Oc1ccc(Cc2ccccc2)cc1`, -0.605%.
Take `CCCCCCCN(CC)CCCC(O)c1ccc(NS(C)(=O)=O)cc1` (centres undefined): the “fluorescence, relative to Rose Bengal” value was -0.0163%.
Same read-out and setting: under `[O]=[Bi][O]C(=O)[O][Bi]=[O]` stands -0.911%.
Take `C[C@]12CC[C@@H]3c4ccc(OC(=O)c5ccccc5)cc4CC[C@H]3[C@@H]1CC[C@@H]2O`: the “fluorescence, relative to Rose Bengal” value is 0.0573%.
Regarding `CCC(=O)O[C@]1(C(=O)CCl)[C@@H](C)C[C@H]2[C@@H]3C[C@H](F)C4=CC(=O)C=C[C@]4(C)[C@@]3(F)[C@@H](O)C[C@@]21C`, the “fluorescence, relative to Rose Bengal” value is 0.542%.
`Clc1cc(Cl)c(OCC#CI)cc1Cl`: the “fluorescence, relative to Rose Bengal” value is 0.397%.
Still for that read-out and setting: under `CC1=C(C(=O)OCCN(Cc2ccccc2)c2ccccc2)C(c2cccc([N+](=O)[O-])c2)C(P2(=O)OCC(C)(C)CO2)=C(C)N1` (centres undefined) stands -0.621%; under `CCC(C)(C)OC(=O)N[C@@H](Cc1c[nH]c2ccccc12)C(=O)N[C@@H](CCSC)C(=O)N[C@@H](CC(=O)O)C(=O)N[C@@H](Cc1ccccc1)C(N)=O`, -0.0476%; under `C=C[C@]1(C)C[C@@H](OC(=O)CSC(C)(C)CNC(=O)[C@H](N)C(C)C)[C@]2(C)[C@H](C)CC[C@]3(CCC(=O)[C@H]32)[C@@H](C)[C@@H]1O`, 0.425%.
The same measure, in the same setting: under `C=C1C(=C/C=C2\CCC[C@]3(C)[C@@H]([C@H](C)CCCC(C)(C)O)CC[C@@H]23)C[C@@H](O)C[C@@H]1O` stands 0.0014%; under `CO[C@H]1C=CO[C@@]2(C)Oc3c(C)c(O)c4c(O)c(c(/C=N/N5CCN(C6CCCC6)CC5)c(O)c4c3C2=O)NC(=O)/C(C)=C\C=C[C@H](C)[C@H](O)[C@@H](C)[C@@H](O)[C@@H](C)[C@H](OC(C)=O)[C@@H]1C`, 0.307%.
Same read-out and setting: then `O=C(CO)[C@@H](O)[C@H](O)[C@@H](O)C(=O)O`, with 0.146%; and `O=C(Nc1ccc(Br)cc1)c1cc(Br)c(Br)s1`, with -0.629%.
`CCCOc1ccc2nc(NC(=O)OC)sc2c1`: the “fluorescence, relative to Rose Bengal” value was 0.0284%.
Consider `CN1[C@@H]2CC[C@H]1CC(OC(c1ccccc1)c1ccccc1)C2` (some centres undefined), for which the Potency entry was “inactive”.
Regarding `c1ccc2c(c1)Sc1ccccc1N2CCN1CCCC1`, the “fluorescence, relative to Rose Bengal” value is -0.0166%.
The same measure, in the same setting: under `C[N+]1(C)[C@@H]2CC(OC(=O)C(O)(c3cccs3)c3cccs3)C[C@H]1[C@@H]1O[C@@H]12` (some centres undefined) stands 0.177%; under `CCCCCCCCCCCCCCCC(=O)OC[C@@H](O)[C@H]1OC[C@H](O)[C@H]1O`, -0.18%.
Same read-out and setting: then `CCC(=O)OCC(=O)[C@@]1(OC(=O)CC)[C@@H](C)C[C@H]2[C@@H]3CCC4=CC(=O)C=C[C@]4(C)[C@@]3(Cl)[C@@H](O)C[C@@]21C`, with 0.218%; and `NC[C@@H]1O[C@H](O[C@H]2[C@@H](O)[C@H](O[C@@H]3[C@@H](O)[C@H](N)C[C@H](N)[C@H]3O[C@H]3O[C@H](CN)[C@@H](O)[C@H](O)[C@H]3N)O[C@@H]2CO)[C@H](N)[C@@H](O)[C@@H]1O`, with 0.142%.
For `O=C1/C(=C\c2cccs2)CCC/C1=C\c1cccs1`, the “fluorescence, relative to Rose Bengal” value is -0.268%.
On the same count and under the same terms, then `CN(C)CCOc1ccccc1Cc1ccccc1` (tested in a mixture with another compound), with 0.029%; and `Cc1cc(-c2ccc(N=Nc3c(S(=O)(=O)O)cc4cc(S(=O)(=O)O)cc(N)c4c3O)c(C)c2)ccc1N=Nc1c(S(=O)(=O)O)cc2cc(S(=O)(=O)O)cc(N)c2c1O`, with 0.62%; and `O=C(OCc1ccccc1)c1cccnc1`, with -0.0588%.
The same measure, in the same setting: then `O=C(O)CO.[NH2-].[NH2-].[Pt+2]`, with 0.356%; and `CC(=O)O[C@H]1CC[C@@]2(C)C(=CC[C@@H]3[C@@H]2CC[C@]2(C)C(c4cccnc4)=CC[C@@H]32)C1`, with -0.0308%.
Same read-out and setting: then `CCCCC(=O)N(Cc1ccc(-c2ccccc2-c2nn[nH]n2)cc1)[C@@H](C(=O)O)C(C)C`, with -0.59%; and `CCOc1cc(-c2nccc3cc(OC)c(OC)cc23)cc(OCC)c1OCC`, with -0.727%.
As for `C=C1CC[C@H](O)CC1=C/C=C1\CCC[C@]2(C)[C@@H]([C@H](C)CC[C@@H](O)C(C)(C)O)CC[C@@H]12`, the “fluorescence, relative to Rose Bengal” value is 0.766%.
On the same count and under the same terms, then `CCOC(=O)[C@@H](N)CS`, with 0.966%; and `Cn1c(O)c(N=NC(N)=S)c2ccccc21`, with -0.381%.
On the same count and under the same terms, then `CC(/C=C/C=C(\C)C(=O)O[C@@H]1O[C@H](CO[C@@H]2O[C@H](CO)[C@@H](O)[C@H](O)[C@H]2O)[C@@H](O)[C@H](O)[C@H]1O)=C\C=C\C=C(C)\C=C\C=C(/C)C(=O)O[C@@H]1O[C@H](CO[C@@H]2O[C@H](CO)[C@@H](O)[C@H](O)[C@H]2O)[C@@H](O)[C@H](O)[C@H]1O`, with -0.487%.
